This is an account of results in PubChem BioAssay AID1117282 (The Scripps Research Institute Molecular Screening Center, 2014).

Broadly, the inhibition is the change of the read-out against control, counted positive when it falls.

The other results are listed elsewhere or left out. Values without a mark were called inactive. Calls of active or inactive are those of the source.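 The calls were made as follows: active = mean inhibition across replicates above a set limit taken from the earlier primary screen (cut at about 11% in these data); inactive = the rest.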

Chain of RNA-editing ligase 1, mitochondrial (Trypanosoma brucei brucei) (P86926 whole entry, looked up): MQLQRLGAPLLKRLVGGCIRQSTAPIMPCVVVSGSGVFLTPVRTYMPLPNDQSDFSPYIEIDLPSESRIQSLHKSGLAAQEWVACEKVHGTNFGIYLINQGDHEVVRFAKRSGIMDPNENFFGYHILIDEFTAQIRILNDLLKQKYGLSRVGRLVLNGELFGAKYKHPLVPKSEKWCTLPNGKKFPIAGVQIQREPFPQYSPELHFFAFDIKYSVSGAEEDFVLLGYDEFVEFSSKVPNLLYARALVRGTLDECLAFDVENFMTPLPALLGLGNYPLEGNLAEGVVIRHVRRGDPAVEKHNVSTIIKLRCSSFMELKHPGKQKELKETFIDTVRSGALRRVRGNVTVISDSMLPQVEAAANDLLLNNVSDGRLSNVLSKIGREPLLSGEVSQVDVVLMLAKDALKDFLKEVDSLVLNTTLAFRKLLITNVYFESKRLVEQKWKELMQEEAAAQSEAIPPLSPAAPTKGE

This experiment addresses RNA-editing ligase 1, mitochondrial (Trypanosoma brucei brucei) (UniProt P86926). In words: TbREL1 RNA ligase inhibitors, confirmation, biochemical, FRET fluorescence, triplicate (AID 1117282).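 Also: 0% = REL1 with substrate and DMSO and 100% = REL1 plus control inhibitor NSC42067.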 To be noted: TbREL1 RNA ligation, at 9.66 µM, stronger effect = higher value.
Regarding `Nc1ccc2nc3c(=O)[nH]c(=S)[nH]c3nc2c1`, the inhibition was 14.2% (active).
With `O=C(Nc1cccc(F)c1)NC1CCCCCCC1` the figure was 4.12%; with `CC[C@@H](C)[C@@H]1CN([C@@H](C)CN2CCC[C@H]2CN2C(N)=NC[C@H]2C(C)C)C(=N)N1CCc1ccc(Cl)c(Cl)c1`, 13.3% (active); with `CC(C)Cn1c(N)c(C(=O)NCc2cccs2)c2nc3ccccc3nc21`, 6.35%.
Next, `COc1c(O)cc2oc(-c3ccc(O)c(O)c3)cc(=O)c2c1O`: 12.7% (active); `CCCCCn1c(=O)[nH]c2cc(C(=O)NCCCN3CCCCC3C)ccc2c1=O` (centres undefined): 7.94%; `CNc1nc(Nc2ccc(C)c(Cl)c2)nc(N)c1[N+](=O)[O-]`: 9.65%.
With `O=C(NCc1ccccc1)[C@@H]1CSC2c3ccccc3C(=O)N21` (some centres undefined) the figure was 3.84%; with `COc1cc(/C=C/C(=O)n2cnc3ccccc32)cc(OC)c1OC`, 2.66%; with `Cc1nnsc1C(=O)Nc1cccc(Cl)c1C`, 2.09%.
Take `C=CCn1c(=S)[nH]c2scc(-c3ccco3)c2c1=O`: the inhibition was 13.8% (active).
Next, `COC(=O)C1=C(C)N(Cc2cccc(C(F)(F)F)c2)C(=NCc2ccccc2)NC1c1ccccc1C(F)(F)F` (centres undefined): 21.2% (active); `O=C(Nc1nc(-c2ccco2)c(-c2ccco2)s1)c1ccco1`: 6.13%.
On to `COCc1c(N)c(C)nc(Cl)c1C#N`, for which the inhibition was 7.44%.
Regarding `COc1ccc(C(C(=O)Nc2c(C)cccc2C)N2CCN(c3ccc(C)cc3)CC2)cc1` (centres undefined), the inhibition is -1.79%.
With `CC1(C)CC(N2CCN(C(c3ccccc3)c3ccccc3)CC2)=CC(=[N+]2CCCCC2)C1` the figure was 16.7% (active).
Turning to `COc1cc(NC(=O)CCS(=O)(=O)c2ccc3c(c2)oc(=O)n3C)cc(OC)c1`, the inhibition is 2.33%.
Consider `COC(=O)C1=C(C)N(Cc2cccc(C(F)(F)F)c2)C(=NCc2cccc(C(F)(F)F)c2)NC1c1ccccc1C(F)(F)F` (centres undefined), for which the inhibition is 19.9% (active).
Next, `CN1CCN(/N=C2/C(=O)Nc3ccc([N+](=O)[O-])cc32)CC1`: 3.63%.
